m5-HT2A agonist – activates the mouse 5-HT2A serotonin receptor. CHO-K1 mHTR2A beta-arrestin complementation, luminescence; percent of 30 µM serotonin response. actives 0.66% (n = 360,000). P35363. activation, % at 7.6 µM;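 active means activation above a run cutoff, the mean activation of all tested compounds plus 3 SD, cut at about 14% in these data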
Target sequence (P35363 whole entry, looked up): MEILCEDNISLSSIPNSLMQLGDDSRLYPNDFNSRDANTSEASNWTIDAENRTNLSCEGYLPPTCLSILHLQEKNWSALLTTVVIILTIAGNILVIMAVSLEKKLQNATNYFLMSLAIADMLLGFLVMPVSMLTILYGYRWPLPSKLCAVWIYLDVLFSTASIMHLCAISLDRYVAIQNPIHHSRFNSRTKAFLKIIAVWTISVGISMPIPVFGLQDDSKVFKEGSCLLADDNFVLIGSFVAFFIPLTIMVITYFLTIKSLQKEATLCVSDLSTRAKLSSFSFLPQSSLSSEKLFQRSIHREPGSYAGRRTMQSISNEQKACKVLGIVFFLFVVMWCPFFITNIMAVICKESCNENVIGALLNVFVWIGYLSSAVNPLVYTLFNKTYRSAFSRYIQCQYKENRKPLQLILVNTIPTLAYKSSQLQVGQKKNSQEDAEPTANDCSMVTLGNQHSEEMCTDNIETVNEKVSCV
MsrA act – activators of bovine methionine sulfoxide reductase A. AID 602163. actives 0.3% (n = 360,000). purified bovine MsrA, absorbance read-out. activation, % at 10.6 µM; in the data active means activation above about 7.5%
NPR1 activator – GC-A (human) enzyme activation | HEK293 GC-A cells, cGMP TR-FRET, EC30 ANP; 0% at EC30 ANP, 100% saturating ANP | activation, % at 10 µM | actives 0.14% (n = 370,000) | AID 1671463; in the data active means activation above about 40%
NPR2 activator – GC-B (human) receptor activation | P20594 | HEK293-GC-B cells, CNP EC30, cGMP TR-FRET; 0% at EC30 CNP, 100% saturating CNP | activation, % at 10 µM | actives 0.11% (n = 370,000) | AID 1920062;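 active means activation at 10 µM reaching about 35% in either raw or pattern-adjusted values, limit read from the data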
MsrA inh – inhibitors of bovine MsrA; AID 651718; inhibition, % at 15.5 µM; actives 0.75% (n = 360,000); purified bovine MsrA, absorbance read-out; in the data active means inhibition above about 4.5%
MsrA activ conf – confirmation of bovine methionine sulfoxide reductase A activators; purified bovine MsrA, absorbance read-out; actives 12% (n = 1,000); shares compounds with MsrA act; activation, % at 10.6 µM; AID 602270; in the data active means activation above about 4%;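 further: enzyme coupled to thioredoxin and thioredoxin reductase with NADPH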
Each line names hits and unclear results; the compound was inactive in the other large screens (follow-up assays come after a bar, where shown); ! = a repeat was not active. A selection: hits, their analogues and other compounds. The true share with any hit is near 1.8%.

CC1=NCCc2c1[nH]c1cc(O)ccc21	none
COc1ccc(Cn2c(O)c(/C=N/NC(=O)c3ccccc3)c(=O)[nH]c2=O)cc1	MsrA inh 4.5
C[C@]12CC[C@H](O)CC1=CCC1C2CC[C@]2(C)C(=O)[C@H](Br)CC12 (stereo partly drawn)	none
O=C(CCN1CCOCC1)NCC(=O)Nc1ccc(Br)cc1C(=O)c1ccccc1	MsrA act 7.8 | MsrA activ conf inactive
CC(C)C[C@H]1C(=O)N2CCCC2[C@]2(O)O[C@](NC(=O)[C@@H]3C=C4c5cccc6[nH]cc(c56)CC4N(C)C3)(C(C)C)C(=O)N12 (stereo partly drawn)	m5-HT2A agonist 30 (no result: NPR1 activator, NPR2 activator, MsrA inh)
C/C1=C\[C@@H](C)C/C=C/[C@H]2[C@@H]3O[C@]3(C)[C@@H](C)[C@H]3[C@H](Cc4c[nH]c5ccccc45)NC(=O)[C@]32C(=O)/C=C/C(=O)[C@@H]1O	m5-HT2A agonist 22, MsrA act 8.1 (no result: NPR1 activator, NPR2 activator, MsrA inh)
COc1cc2c(cc1OC)[C@H]1C(=O)c3ccc4c(c3O[C@H]1CO2)C[C@@H](C(C)(C)O)O4	NPR1 activator 56
N/C(=N\N=C\c1ccc(O)cc1O)N[N+](=O)[O-]	none
C=C(COC(C)=O)CC1CC(O)[C@]2(C)OC3CC4OC5C[C@]6(C)O[C@]7(C)CCC8OC9C[C@]%10(C)OC%11C(C)=CC(=O)OC%11CC%10OC9C[C@@H](C)C8OC7CC6O[C@]5(C)C/C=C\C4OC3CC2O1 (stereo partly drawn)	MsrA act 9.7 (no result: NPR1 activator, NPR2 activator, MsrA inh)
CCCNC(=O)N1[C@H]2CC[C@@H]1C(C(=O)OC)=C(c1cc3ccccc3o1)C2	none
COC(=O)C1C2c3ccccc3OC1(C)N=c1s/c(=C/c3cnn(C)c3C)c(=O)n12 (stereo not drawn)	none
CN(C)c1ccc(/C=C2/C(=O)NC(=O)N(Cc3ccco3)C2=O)cc1	none
CCOP(=S)(OCC)Oc1cc(C)oc(=O)c1	none
CC(=O)C1C2c3ccccc3OC1(C)N=c1s/c(=C/c3cnn(C)c3)c(=O)n12 (stereo not drawn)	MsrA inh 8.1
Cc1cc(Cl)ccc1OCC(=O)O	none
CCOc1cc(C=O)ccc1O	MsrA inh 4.6
COc1ccc2c3c([nH]c2c1)C(C)=NCC3	MsrA act 11
Cc1ccc(-n2c(O)c(C=NCCN3CCNCC3)c(=O)[nH]c2=S)cc1	MsrA inh 4.6
Cc1ccc(-n2c(O)c(C=NCCN3CCOCC3)c(=O)[nH]c2=O)cc1	none
CC(=O)c1c(C)n(Cc2ccccc2)c2ccc(O)cc12	NPR1 activator 74
COC(=O)C1=C(c2ccc(OC(F)(F)F)cc2)C[C@@H]2CC[C@H]1N2C(=O)NCCNC(C)=O	none
Cc1ccnc(NC(=O)CCCc2ccc(N(CCCl)CCCl)cc2)n1	none
Cc1ccc(C)c(NC(=O)CCNC(=O)N2C[C@H]3C[C@@H](C2)c2cccc(=O)n2C3)c1	none
Cc1cc(Cl)ccc1OC(C)C(=O)O (stereo not drawn)	m5-HT2A agonist 15
Fc1cccc(F)c1-c1nc(-c2ccc(Cl)cc2)no1	none
N#CC1=C(N)Oc2cc(O)ccc2C1c1ccc2c(c1)OCO2 (stereo not drawn)	NPR1 activator 44
COc1ccccc1N1C(=O)NC(=O)/C(=C\c2cnn(-c3ccccc3)c2)C1=O	NPR1 activator 52
CCCCCn1c(N)c(C(=O)NCCN2CCOCC2)c2nc3ccccc3nc21	none
C[C@H](CO)N1C[C@H](C)[C@H](CN(C)C(=O)Oc2cccc3ccccc23)OCc2cnnn2CCCC1=O	none
c1ccc2c(c1)[IH]c1ccccc1-2	MsrA inh 85
CCOP(=S)(OCC)Oc1cc(C)nc(C(C)C)n1	NPR2 activator 74
CCCCCCn1c(N)c(C(=O)NCCN2CCOCC2)c2nc3ccccc3nc21	NPR2 activator 36
CCC(=O)OC1(Cc2ccc(CC)cc2)CC(C)N(C)CC1C (stereo not drawn)	none
COC(=O)C12CCc3cc(OC)ccc3C1=CC(=O)C2 (stereo not drawn)	none
O=C(N/N=C/c1c(O)n(Cc2ccccc2)c(=O)[nH]c1=O)c1ccccc1O	MsrA inh 4.6
CCN(CC)c1ccc(N=Cc2c(O)n(-c3ccccc3C)c(=O)[nH]c2=O)cc1	none
COc1ccc(C=C2C(=O)NC(=S)NC2=O)cc1OC	none
c1ccc(CN2Cc3ccccc3-n3nncc3C2)nc1	none
CCOC(=O)c1c(C)n(Cc2ccccc2)c2ccc(O)cc12	NPR1 activator 86
CCOC(=O)c1c(C=O)c2ccccc2n1Cc1ccccc1F	MsrA inh 4.6
COc1cc2c(c(OC)c1O)-c1ccc(OC)c(=O)cc1C(NC(=O)C(F)(F)F)CC2 (stereo not drawn)	none
CCn1nc(-c2cccs2)nc2c(=O)n(C)c(=O)nc1-2	MsrA act 59 (no result: NPR1 activator, NPR2 activator, MsrA inh)
O=C(N/N=C/c1c(O)n(Cc2ccc(F)cc2)c(=O)[nH]c1=O)c1ccccc1O	none
COC(=O)C1=C(c2ccc(OC(F)(F)F)cc2)C[C@@H]2CC[C@H]1N2C(=O)NCCOc1ccc(OC)cc1	MsrA inh 10.0
CN1CC[C@@H]2CN[C@H](c3ccccc3Br)C[C@@H]21	none (no result: m5-HT2A agonist, MsrA act)
Cc1c(C(=O)C(=O)N2CCOCC2)c2ccccc2n1Cc1ccccc1	none
O=[N+]([O-])c1ccc(NCCCN2CCOCC2)nc1	MsrA inh 4.6
CN1C(=O)C(=Cc2ccc(SC3CCCCC3)o2)C(=O)N(C)C1=O	NPR1 activator 47
CC(C)[C@H]1C(=O)N2CCC[C@H]2[C@]2(O)O[C@](NC(=O)[C@@H]3C=C4c5cccc6[nH]cc(c56)C[C@H]4N(C)C3)(C(C)C)C(=O)N12	m5-HT2A agonist 49 (no result: NPR1 activator, NPR2 activator, MsrA inh)
OC(COCc1ccc(Cl)cc1)CN1CC=C(c2ccccc2)CC1 (stereo not drawn)	m5-HT2A agonist 19!
COC(=O)c1c(C)n(Cc2ccccc2)c2ccc(O)cc12	NPR1 activator 80
CCN(CC)c1ccc(/C=C2/C(=O)NC(=O)N(Cc3ccco3)C2=O)cc1	MsrA inh 4.6
Cc1ccc(C)c(OCc2cc(C(=O)N3C[C@H]4C[C@@H](C3)c3cccc(=O)n3C4)no2)c1	none
COc1ccc(-n2nnnc2C(c2ccccc2OC(F)(F)F)N2CCC3(CC2)C(=O)NCN3c2ccccc2)cc1 (stereo not drawn)	none
COc1ccc(CN2Cc3cc(N4CCOCC4)ccc3-n3nncc3C2)cc1	none
O=C1CN=C(c2ccccc2)c2c(sc3c2CCCC3)N1	none
COc1cc2c(c(OC)c1OC)-c1ccc(C(=O)O)cc1[C@@H](NC(C)=O)CC2	MsrA act 19 | MsrA activ conf inactive
OC(CN1CC=C(c2ccccc2)CC1)c1ccccc1 (stereo not drawn)	none

Assay outcomes from PubChem.
